Among the test systems are RPMI-8226 leukemia; OVCAR-8 ovarian; OVCAR-5 ovarian; OVCAR-4 ovarian; SK-OV-3 ovarian; IGROV1 ovarian; OVCAR-3 ovarian; HS 578T breast; NCI/ADR-RES ovarian; T-47D breast.
Common to all, as to experiment: NCI-60 one-dose screen, 48 h (100 = growth as untreated, 0 = no growth, -100 = all killed)
Common to all, as to details: 10 µM unless noted

Molecules are shown by their SMILES. This is part of a sample that, as a whole, favours compounds with a hit. Of some 83,000 tested, about 20% had one in any assay.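 Assay: single dose, 48 h. Readout: percent growth (0 = no net growth; negative = cell death). Active: <10.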 Unmarked numbers belong to inactive results. Activity calls are given as the source filed them.

Take `NC(=N\N=C\c1ccccc1O)/C(N)=N/N=C/c1ccccc1O`: the growth in the assay on RPMI-8226 leukemia was 61.1%; with OVCAR-8 ovarian it was 81.3%; in the assay on OVCAR-5 ovarian, 96.7%; in the assay with OVCAR-4 ovarian, 6.53% (active); with SK-OV-3 ovarian, 92.4%; with IGROV1 ovarian it was 97.8%. Also, the growth in the assay on OVCAR-3 ovarian is 63.1%; with HS 578T breast, 68.8%; in the assay on NCI/ADR-RES ovarian, 83.3%; in the assay on T-47D breast, 64%.

Regarding `O=C(CN1N=C(c2ccc(F)cc2)CCC1=O)Nc1nccs1`, the growth in the assay with RPMI-8226 leukemia was 103%; in the assay with OVCAR-8 ovarian, 98.6%; with OVCAR-5 ovarian, 107%; in the assay on OVCAR-4 ovarian, 97.6%; in the assay on SK-OV-3 ovarian, 97.7%; with IGROV1 ovarian it was 100%. Further, the growth is 113% in the assay on OVCAR-3 ovarian, 100% in the assay with HS 578T breast, 109% with NCI/ADR-RES ovarian and 83.7% in the assay on T-47D breast.

`O=C(Nc1cc(Br)ccn1)c1cc2cc(Nc3nc(-c4ccccc4)nc4ccccc34)ccc2oc1=O`: the growth was 108% with RPMI-8226 leukemia; 103% in the assay on OVCAR-8 ovarian; 115% in the assay with OVCAR-5 ovarian; 111% in the assay on OVCAR-4 ovarian; 103% in the assay with SK-OV-3 ovarian; 115% with IGROV1 ovarian. In addition, the growth was 113% in the assay with OVCAR-3 ovarian, 107% in the assay with HS 578T breast, 113% in the assay on NCI/ADR-RES ovarian and 98.3% in the assay on T-47D breast.

For the compound `Cc1c(Cl)cccc1NC(=O)c1sc2nc3c(cc2c1N)CCCCC3`, the growth was 22.2% with RPMI-8226 leukemia; 31.5% with OVCAR-8 ovarian; 58.3% with OVCAR-5 ovarian; 59.2% in the assay with OVCAR-4 ovarian; 47.8% in the assay with SK-OV-3 ovarian; 54.9% with IGROV1 ovarian. Besides, the growth in the assay on OVCAR-3 ovarian is -3.42% (active); in the assay with HS 578T breast, 38%; in the assay with NCI/ADR-RES ovarian, 19.7%; in the assay on T-47D breast, 44%.

Take `O=Cc1[nH]c(Sc2ccccc2)c2ccccc12`: the growth in the assay on RPMI-8226 leukemia was 7.59% (active); with OVCAR-8 ovarian, 68.6%; in the assay with OVCAR-5 ovarian it was 87.4%; with OVCAR-4 ovarian, 58.3%; in the assay with SK-OV-3 ovarian it was 83.5%; in the assay on IGROV1 ovarian it was 88.2%. Besides, the growth is 50.4% with OVCAR-3 ovarian, 64.9% in the assay with HS 578T breast, 69.7% with NCI/ADR-RES ovarian and 44.1% in the assay on T-47D breast.

On to `COc1c(O)cc2oc3cc(O[C@@H]4OC(C)[C@@H](O)[C@H](O)C4O)c(CC=C(C)C)c(O)c3c(=O)c2c1CC=C(C)C` (stereo not given in full), for which the growth with RPMI-8226 leukemia is 73.2%; in the assay with OVCAR-8 ovarian, 99.3%; in the assay with OVCAR-5 ovarian, 119%; in the assay on OVCAR-4 ovarian it was 102%; in the assay on SK-OV-3 ovarian, 113%; in the assay on IGROV1 ovarian, 83.9%. Further, the growth in the assay with OVCAR-3 ovarian was 94.7%; in the assay with HS 578T breast, 98.4%; with NCI/ADR-RES ovarian, 102%; in the assay with T-47D breast, 86.6%.

For the compound `N#Cc1ccc(Oc2ccc3ccc(=O)oc3c2)cc1`, the growth with RPMI-8226 leukemia was 81.5%; in the assay with OVCAR-8 ovarian, 87.2%; in the assay on OVCAR-5 ovarian, 104%; in the assay with OVCAR-4 ovarian it was 109%; in the assay with SK-OV-3 ovarian, 112%; in the assay with IGROV1 ovarian it was 121%. Also, the growth with OVCAR-3 ovarian was 117%; in the assay on HS 578T breast it was 93.4%; in the assay on NCI/ADR-RES ovarian it was 107%; with T-47D breast it was 94.5%.

With `C#C[C@@]1(O)[C@@H](CO)O[C@@H](n2cc(-c3ccco3)c3c(N)ncnc32)[C@@H]1O`, the growth in the assay on RPMI-8226 leukemia is 80.3%; in the assay on OVCAR-8 ovarian, 65.9%; in the assay on OVCAR-5 ovarian it was 66.9%; in the assay on OVCAR-4 ovarian it was 61.2%; in the assay with SK-OV-3 ovarian it was 26.3%; with IGROV1 ovarian, -11.6% (active). The growth in the assay on OVCAR-3 ovarian was 80.3%; in the assay with HS 578T breast, 49.8%; in the assay with NCI/ADR-RES ovarian, 61.7%; in the assay with T-47D breast it was -17.2% (active).

With `O=C1C(Cl)=C(NCCCN(CCCNC2=C(Cl)C(=O)c3ccccc3C2=O)C2=C(Cl)C(=O)c3ccccc3C2=O)C(=O)c2ccccc21`, the growth with RPMI-8226 leukemia is 45.4%; with OVCAR-8 ovarian, 39.2%; with OVCAR-5 ovarian it was 121%; with OVCAR-4 ovarian, 33.9%; with SK-OV-3 ovarian it was 93.8%; with IGROV1 ovarian it was 54.8%. In addition, the growth with OVCAR-3 ovarian was -0.584% (active); with HS 578T breast, 67.6%; with NCI/ADR-RES ovarian it was 76.1%; with T-47D breast, 51.8%.

For `CCCCn1c(=O)c(/C=C/C(=O)/C=C/c2ccc(O)c(OC)c2)cc2ccc(Cl)cc21`, the growth was -14.2% (active) with RPMI-8226 leukemia; -4.03% (active) with OVCAR-8 ovarian; 49.6% with OVCAR-5 ovarian; 26.1% in the assay with OVCAR-4 ovarian; 59.2% in the assay with SK-OV-3 ovarian; 6.29% (active) in the assay on IGROV1 ovarian. Further, the growth with OVCAR-3 ovarian is -26.2% (active); with HS 578T breast it was 47.8%; in the assay with NCI/ADR-RES ovarian, 14.8%; with T-47D breast, 25.3%.

For `CO[C@@]12C=C[C@@]34CCC(=O)N3c3ccccc3[C@@H](O1)C4C2`, the growth in the assay on RPMI-8226 leukemia is 94.6%; with OVCAR-8 ovarian, 97.7%; with OVCAR-5 ovarian it was 101%; with OVCAR-4 ovarian it was 109%; in the assay on SK-OV-3 ovarian, 107%; in the assay with IGROV1 ovarian it was 99.1%. Also, the growth is 108% in the assay with OVCAR-3 ovarian, 95.3% in the assay on HS 578T breast, 97.7% with NCI/ADR-RES ovarian and 96.2% with T-47D breast.

For the compound `COc1cc(C(=O)Nc2cc(OC)c3ccn(C)c3c2)cc2c1C[C@]1(C)CC[C@@H](O)C(C)(C)[C@H]1O2`, the growth in the assay with RPMI-8226 leukemia is -31.1% (active); in the assay on OVCAR-8 ovarian, 24.1%; in the assay with OVCAR-5 ovarian, 55.2%; in the assay on OVCAR-4 ovarian, 54.8%; in the assay with SK-OV-3 ovarian, 15.2%; in the assay with IGROV1 ovarian it was 25.2%. Besides, the growth with OVCAR-3 ovarian was -14.6% (active); in the assay with HS 578T breast, -12.5% (active); with NCI/ADR-RES ovarian, 13.9%; in the assay on T-47D breast, 19.5%.

In the case of `NS(=O)(=O)c1ccc(-n2ncc(NC(=O)Nc3ccc(S(=O)(=O)Nc4nccs4)cc3)c2-c2ccccc2)cc1`, the growth in the assay with RPMI-8226 leukemia is 103%; in the assay on OVCAR-8 ovarian, 102%; in the assay with OVCAR-5 ovarian, 99%; in the assay on OVCAR-4 ovarian, 101%; in the assay on SK-OV-3 ovarian, 99.5%; with IGROV1 ovarian, 105%. Besides, the growth with OVCAR-3 ovarian was 111%; in the assay on HS 578T breast, 102%; with NCI/ADR-RES ovarian it was 105%; with T-47D breast, 94.2%.

The record behind these values is PubChem BioAssay (NCI).
